# According to publication PMC5540273 (PLoS ONE, 2017):
# Assays:
# ADCK3 = tested on: T1, ADCK3
# T1 construct: gene CABC1
# AMPK-alpha1 = tested on: T2, AMPK-alpha1
# T2 construct: gene PRKAA1
# ASK1 = tested on: T3, ASK1
# T3 construct: gene MAP3K5
# ARK5 = tested on: T4, ARK5
# T4 construct: gene NUAK1
# ASK2 = tested on: T5, ASK2
# T5 construct: gene MAP3K6
# 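Also: kd values determined as follow-up on hits from a single-replicate KINOMEscan panel screen.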
smiles,measurement,setting,value
O=C1NC(=O)C(N2CCc3ccccc32)=C1c1ccccc1Cl [SB-373598],Kd,ABL1-phosphorylated,> 10 µM
COc1ccccc1-c1ccc2c(NC(=O)C3CC3)n[nH]c2n1 [SB-711239],Kd,ABL1-phosphorylated,> 10 µM
Cn1ccc2ncnc(Oc3cccc(C(=O)Nc4ccccc4)c3)c21,Kd,ACVR1,> 10 µM
COc1ccc(C2=C(Nc3cccc(C(=O)O)c3)C(=O)NC2=O)cc1 [SB-390765],Kd,ACVR1,> 10 µM
CC1=C(C(=O)Nc2cc3cn[nH]c3cc2F)C(c2ccc(C(F)(F)F)cc2)CC(=O)N1 (centres unmarked) [GSK429286],Kd,ACVR2A,> 10 µM
COc1cccc(NC(=O)NC2CCN(c3ccnc(Nc4ccc(F)cc4)n3)C2)c1 (centres unmarked) [GSK1379721],Kd,ACVR2A,> 10 µM
NC(=O)c1nnc2ccccc2c1N,Kd,ADCK3,> 10 µM
Cc1c(O)cccc1Nc1ccnc2ccc(C(F)(F)F)cc12.Cl [GW466413],Kd,ADCK4,0.51 µM
CCn1c(-c2cccnc2O)nc2cnccc21 [SB-736715],Kd,ADCK4,> 10 µM
Cl.Oc1ccc(-c2nc(-c3ccccc3)[nH]c2-c2ccncc2)cc1 [SB-428218],Kd,ADCK4,> 10 µM
O=c1cc(N2CCOCC2)nc2n(Cc3cccc(Cl)c3Cl)ccn12 [GSK2286295],Kd,AXL,> 10 µM
Fc1cc(Cl)ccc1Nc1ccnc2cc(-c3ccc(CN4CCCCC4)o3)ccc12 [GW560116],Kd,AURKA,> 10 µM
Cc1nnc(-c2ccc3occ(-c4ccc(S(C)=O)cc4)c3c2)[nH]1 (centres unmarked),Kd,AMPK-alpha1,> 10 µM
Cc1cc(N2Cc3ccccc3C2)nc(Nc2ccc(S(=O)(=O)N3CCOCC3)cc2)n1.Cl [GSK1669917],Kd,AKT1,> 10 µM
CC(C)(C)c1ccc(C(=O)Nc2cn3cc(Cl)ccc3n2)cc1,Kd,ASK1,1.5 µM
COc1cccc(-c2cc(-c3c[nH]nc3-c3ccccn3)ccn2)c1 [GW680338],Kd,AURKC,> 10 µM
C[C@@H]1CCCCN1c1cc(-c2ccc3c(N)n[nH]c3c2)nc(N)n1 [GSK2258759],Kd,AURKA,> 10 µM
Cc1c(Cn2ccn3c(=O)cc(N4CCOCC4)nc23)cccc1C(F)(F)F [GSK2289044],Kd,AKT3,> 10 µM
Cn1cncc1-c1ccc2ncnc(Nc3ccc(OCc4ccccc4)cc3)c2c1 [GW320571],Kd,AURKB,> 10 µM
Cc1cc(NCC(c2ccccc2)c2ccccc2)nc(NCc2ccc(C(F)(F)F)cc2)n1 [GW497681],Kd,ADCK4,2.3 µM
COc1cc2ncnc(Nc3ccc4nc(-c5ccccc5)[nH]c4c3)c2cc1OC.Cl [GW282450],Kd,AURKA,2.3 µM
Nc1ncnc2[nH]c(-c3ccccc3)nc12 [AH5015],Kd,AURKA,> 10 µM
O=C(Nc1ccc2c(c1)OCO2)NC1CCN(c2ccnc(Nc3ccc(F)cc3)n2)C1 (centres unmarked) [GSK1379724],Kd,AURKB,6.9 µM
COc1ccc(CNC(=O)NC2CCN(c3ccnc(Nc4cc(OC)c(OC)c(OC)c4)n3)C2)cc1 (centres unmarked) [GSK1379748],Kd,AURKB,0.33 µM
Cn1ccc2ncnc(Oc3ccc(Nc4nc5ccccc5[nH]4)cc3)c21,Kd,AURKB,0.059 µM
Cc1ccc(C(=O)Nc2ccc(Nc3ccnc4cc(-c5ccccn5)ccc34)cc2O)cc1.Cl [GW440146],Kd,AURKB,0.29 µM
same,Kd,AURKC,0.5 µM
Cn1ccc2ncnc(Oc3ccc(NC(=O)Nc4ccccc4)cc3)c21,Kd,AURKB,0.11 µM
same,Kd,AURKC,0.11 µM
Cc1ccc(-c2cc(-c3c[nH]nc3-c3ccccn3)ccn2)cc1 [GW684088],Kd,ARK5,> 10 µM
COc1cc(Nc2nccc(N3CCC(NC(=O)Nc4cc(C)ccc4C)C3)n2)cc(OC)c1OC (centres unmarked) [GSK1379762],Kd,AURKA,1.1 µM
same,Kd,AURKB,0.24 µM
same,Kd,AURKC,0.2 µM
COc1cc2ncn(-c3cc(OCC4CCCO4)c(C(N)=O)s3)c2cc1OC (centres unmarked) [GSK204607],Kd,AURKC,> 10 µM
CSc1nn2c(=O)cc(N3CCOCC3)nc2n1Cc1cccc(C(F)(F)F)c1C [GSK2363608],Kd,ASK2,> 10 µM
Nc1nc(-c2nccs2)c(-c2ccnc3ccccc23)s1 [GW693542],Kd,AKT3,> 10 µM
CC(C)(C)c1ccc(C(=O)Nc2cn3cc(-c4cccnc4)ccc3n2)cc1,Kd,ASK1,0.064 µM
CS(=O)(=O)c1ccc(-c2nc3n(c2-c2ccncc2)CCC3)cc1 [SKF-105942],Kd,AKT2,> 10 µM
Clc1cc(Cl)cc(Nc2ccnc(Nc3cc(Cl)cc(Cl)c3)n2)c1 [GSK175726],Kd,AURKA,> 10 µM
CCCc1ccc(S(=O)(=O)NC2CCN(c3ccnc(Nc4ccc(F)cc4)n3)C2)cc1 (centres unmarked) [GSK1379715],Kd,AKT2,> 10 µM
COc1ccccc1CNC(=O)c1cc(C(=O)c2ccccc2C)c[nH]1 [GSK364507],Kd,AURKA,> 10 µM
